About 1,500 (3.8%) of roughly 39,000 compounds were called active. For the sample, actives were picked, then their nearest neighbours and some compounds at random.
System: HSkMC (human skeletal muscle cells)
Test: cytotoxicity call (relative viability < 0.9)
Conditions: 10 µM

| SMILES | cytotoxicity call |
| --- | --- |
| C[C@@H]1CN([C@H](C)CO)C(=O)Cc2cc(NS(=O)(=O)c3cn(C)cn3)ccc2O[C@@H]1CN(C)C(=O)Nc1ccccc1 | inactive |
| COc1ccc2c3c([nH]c2c1)[C@H](CO)N(CC1CCCC1)C[C@]13CCN(CC1)C(=O)c1ccc(cc1)F | active |
| C=C1c2cccc(O)c2C(=O)C2=C(O)[C@]3(O)C(O)=C(C(N)=O)C(=O)[C@@H](N(C)C)[C@@H]3[C@@H](O)[C@H]12 | inactive |
| COc1ccc(S(=O)(=O)Nc2ccc3c(c2)CC(=O)N([C@H](C)CO)C[C@@H](C)[C@@H](CN(C)C)O3)cc1 | inactive |
| C[C@@H]1CN([C@@H](C)CO)C(=O)c2cc(NC(=O)C3CC3)ccc2O[C@@H]1CN(C)C(=O)NC1CCCCC1 | inactive |
| COc1ccc(NC(=O)N(C)C[C@@H]2Oc3c(NC(=O)Nc4cccc5ccccc45)cccc3C(=O)N([C@H](C)CO)C[C@@H]2C)cc1 | inactive |
| C[C@@H]1CCCCO[C@H](CN(C)CC2CCCCC2)[C@H](C)CN([C@H](C)CO)C(=O)c2cc(NC(=O)Nc3cccc4ccccc34)ccc2O1 | active |
| CO[C@H](CN(C)S(=O)(=O)c1cccc(Cl)c1)[C@H](C)CN([C@H](C)CO)S(=O)(=O)c1ccc(Cl)cc1 | inactive |
| N[C@@H](CC(=O)Nc1ccc(Cl)cc1)C(=O)O | inactive |
| C[C@H]1CN([C@@H](C)CO)C(=O)Cc2cc(NS(=O)(=O)c3ccc(F)cc3)ccc2O[C@@H]1CN(C)Cc1ccc(-c2ccccc2)cc1 | active |
| COc1ccc(NC(=O)N(C)C[C@@H]2OCCCC[C@@H](C)Oc3ccc(NC(=O)Cc4ccccc4)cc3C(=O)N([C@H](C)CO)C[C@H]2C)cc1 | inactive |
| COc1ccc(CN(C)C[C@@H]2Oc3ccc(NS(=O)(=O)c4cn(C)cn4)cc3CC(=O)N([C@@H](C)CO)C[C@H]2C)cc1 | inactive |
| Nc1nc(F)nc2c1ncn2[C@@H]1O[C@H](COP(=O)(O)O)[C@@H](O)[C@@H]1O | inactive |
| C[C@H]1CCCCO[C@@H](CN(C)Cc2ccc(C(=O)O)cc2)[C@@H](C)CN([C@@H](C)CO)C(=O)c2cc(NC(=O)Nc3cccc4ccccc34)ccc2O1 | inactive |
| C[C@@H]1CN([C@H](C)CO)C(=O)c2cc(NS(=O)(=O)c3ccc(Cl)cc3)ccc2O[C@@H](C)CCCCO[C@H]1CN(C)C(=O)Nc1ccc(C(F)(F)F)cc1 | active |
| COc1ccc(S(=O)(=O)N(C)C[C@H]2Oc3ccc(NC(=O)Nc4cccc5ccccc45)cc3C(=O)N([C@H](C)CO)C[C@H]2C)cc1 | inactive |
| CN1CCCN=C1C=Cc1cccs1.O=C(O)c1cc2ccccc2c(Cc2c(O)c(C(=O)O)cc3ccccc23)c1O | inactive |
| O=C(O)c1ccnc2nc[nH]c12 | inactive |
| COc1ccc2c3c(n(c2c1)C)[C@@H](CO)N(CC1CC1)C[C@]13CCN(CC1)S(=O)(=O)c1cn(cn1)C | inactive |

| SMILES | cytotoxicity call |
| --- | --- |
| COCCNC(=O)C[C@H]1CC[C@H]2[C@@H](COC[C@@H](O)CN2C(=O)Nc2ccc3c(c2)OCO3)O1 | inactive |
| Cc1noc(C)c1NC(=O)Nc1cccc2c1O[C@H](CN(C)S(=O)(=O)c1ccccc1)[C@@H](C)CN([C@@H](C)CO)C2=O | inactive |
| C[C@@H]1CCCCO[C@H](CN(C)S(=O)(=O)c2cccs2)[C@@H](C)CN([C@@H](C)CO)C(=O)c2cc(NC(=O)Nc3cccc4ccccc34)ccc2O1 | inactive |
| C[C@@H]1CCCCO[C@@H](CN(C)Cc2ccc3c(c2)OCO3)[C@@H](C)CN([C@@H](C)CO)C(=O)c2cc(NC(=O)Nc3ccc(C(F)(F)F)cc3)ccc2O1 | active |
| C[C@H](CO)N1C[C@H](C)[C@H](CN(C)Cc2ccc(Cl)c(Cl)c2)Oc2c(NC(=O)Nc3ccc(F)cc3)cccc2C1=O | inactive |
| Cc1noc(C)c1S(=O)(=O)N(C)C[C@@H]1Oc2ccc(NC(=O)Cn3cnnn3)cc2C(=O)N([C@@H](C)CO)C[C@@H]1C | inactive |
| Cc1nnc(SCC2=C(C(=O)O)N3C(=O)[C@@H](NC(=O)Cn4cnnn4)[C@H]3SC2)s1 | inactive |
| COc1ccccc1C#Cc1cnc2c(c1)C(=O)N([C@H](C)CO)C[C@H](C)[C@@H](CN(C)C(=O)CC1CC1)O2 | inactive |
| NC(=O)N1CCC(CC(=O)N2CCC([C@H]3c4ncc(Br)cc4CCc4cc(Cl)cc(Br)c43)CC2)CC1 | inactive |
| C[C@@H]1CN([C@H](C)CO)C(=O)CCCn2cc(nn2)CO[C@@H]1CN(C)S(=O)(=O)c1ccc(Cl)cc1 | inactive |
| C[C@H]1CN([C@@H](C)CO)C(=O)c2cccc(NC(=O)Nc3cccc4ccccc34)c2O[C@@H]1CN(C)C(=O)NC1CCCCC1 | inactive |
| C[C@@H]1CN([C@@H](C)CO)C(=O)c2cccc(NS(C)(=O)=O)c2O[C@@H]1CN(C)Cc1ccc2c(c1)OCO2 | inactive |
| C[C@@H]1CCCCO[C@@H](CN(C)C(=O)Nc2cccc3ccccc23)[C@@H](C)CN([C@H](C)CO)C(=O)c2cc(NS(=O)(=O)c3ccc(F)cc3)ccc2O1 | inactive |
| CN1C(=O)c2cc(NC(=O)Cc3cccs3)ccc2OC[C@@H]2O[C@H](CC(=O)NCCc3ccncc3)CC[C@H]21 | inactive |
| C[C@@H]1CN([C@@H](C)CO)C(=O)c2cccc(NC(=O)c3ccc(-c4nccs4)cc3)c2O[C@H]1CN(C)Cc1ccc(Oc2ccccc2)cc1 | inactive |
| CC1(C)CNCC(=O)NC1 | inactive |
| C[C@@H]1CN([C@H](C)CO)C(=O)c2cc(NC(=O)Cc3ccccc3)ccc2O[C@@H](C)CCCCO[C@H]1CN(C)Cc1ccc(Cl)c(Cl)c1 | active |
| C[C@@H]1CN([C@@H](C)CO)C(=O)c2cccc(NC(=O)Nc3ccc(F)cc3)c2O[C@H]1CN(C)Cc1ccc(C(F)(F)F)cc1 | inactive |
| Cn1ncc2c1CCCC2=O | inactive |

— the antibiotic and cytotoxicity screens of Wong et al. (2023)
